The results in this text go back to PubChem BioAssay AID1347413 (National Center for Advancing Translational Sciences (NCATS), 2020).

Activity calls are given as the source filed them. A call without a number means that no potency is given here. Calls follow the shape of the dose curve; as a rule, active = well fitted curve in the direction sought with a large enough effect; inactive = no such curve, though single readings can be large or run the other way.

A short description of this assay: qHTS to identify inhibitors of the type 1 interferon - major histocompatibility complex class I in skeletal muscle: tertiary screen by RT-qPCR, retest select compounds. From the text:
Assay Submitter (PI): Travis B. Kinder Ph.D. & James Inglese Ph.D. Assay Development and Screening Technology Laboratory (ADST) National Center for Advancing Translational Sciences (NCATS), Rockville, MD National Institute of Health (NIH), Bethesda, Maryland Idiopathic inflammatory myopathies, collectively referred to as myositis, are a group of rare autoimmune diseases characterized by skeletal muscle inflammation, weakness, and usually accompanied by systemic pathologies of the skin, lungs, or vasculature. Current immunosuppressive therapies and glucocorticoids are often not curative and are accompanied by harsh side effects, especially in children with juvenile myositis. We initiated a drug repurposing and development program to identify more targeted, less toxic therapeutics to treat myositis. Although its cause is not known, muscle from a subset of patients have an abundance of the inflammatory type 1 interferon (IFN) and a down-stream product major histocompatibility complex class I (MHC class I), which are both thought to contribute to damage and weakness. We conducted quantitative high throughput screening (qHTS) on 6,576 compounds (4,679 unique) through a series of cell-based assays to identify those that inhibit the IFN-stimulated expression of MHC class I in muscle precursor cells (myoblasts). The compound identification and evaluation strategy utilized a primary screen with reporter-tagged MHC class I in genome-engineered myoblasts, ATP content counter screen for viability, HLA-ABC immunofluorescence secondary screen, and HLA-B RT-qPCR tertiary screen. To determine if active compounds identified by qHTS in HLA-B HiBit reporter cells, and confirmed by HLA-ABC immunofluorescence, can inhibit the transcription of HLA-B mRNA, compounds were assayed by RT-qPCR. […] Briefly, five compounds identified from primary, counter, and secondary screening as inhibitory with minimal cytotoxicity were dispensed into 384-well plates using acoustic dispensing in a 6-point, 1:7 titration with a high final concentration of 10 uM. Normal immortalized human myoblasts C25cl48 were added to the plate with 4.0 ng/ml human IFN-beta for 24 hours, and cells were harvested and assayed by the Cells-to-Ct kit with TaqMan assays (Thermo Fisher).
PROTOCOL TABLE (as described by Inglese et al., 2007) SEQUENCE No. (e.g., 1, 2, 3, etc.); PARAMETER (e.g., Cells, Incubation, Reagent, etc.); VALUE; DESCRIPTION 0; Compounds; 150 nl; Follow-up compounds dispensed at 150 nl/well with Labcyte Echo 655 acoustic dispenser into one Corning white/clear bottom, high base TC 384-well plates (3765) 1a; Cells; 30 uL; Using a p200 manual pipette, seed 780 cells/well into 1 plate in 30 ul/well of iHSKM growth medium without dexamethasone into columns wells A1-A6. […]
For orientation: In qHTS, concentration-response curves come from the screen itself.

Take `C[C@]12C=CC(=O)C=C1CC[C@@H]1[C@@H]2[C@@H](O)C[C@@]2(C)[C@H]1CC[C@]2(O)C(=O)CO`: the Potency entry was “inactive”.
With `Cc1ncsc1-c1ccc([C@H](C)NC(=O)[C@@H]2C[C@@H](O)CN2C(=O)[C@@H](NC(=O)COCCCOCCNC(=O)C[C@@H]2N=C(c3ccc(Cl)cc3)c3c(sc(C)c3C)-n3c(C)nnc32)C(C)(C)C)cc1`, the Potency is 164 nM (active).
As for `CS[C@H]1SC[C@@H]2C(=O)N(C)[C@H](C(C)C)C(=O)OC[C@H](NC(=O)c3cnc4ccccc4n3)C(=O)N[C@H](C)C(=O)N(C)[C@H]1C(=O)N(C)[C@H](C(C)C)C(=O)OC[C@H](NC(=O)c1cnc3ccccc3n1)C(=O)N[C@H](C)C(=O)N2C`, the Potency is 2.9 nM (active).
Next, `CC(=O)OCC(=O)[C@@]12OC(C)(C)O[C@@H]1C[C@H]1[C@@H]3C[C@H](F)C4=CC(=O)C=C[C@]4(C)[C@@]3(F)[C@@H](O)C[C@@]12C`: “inactive”.
